Experimental data reported in PubChem BioAssay (NCI).
The panel holds about 79,000 compounds, 15% with a hit somewhere; the sample as a whole holds those more often. No stated cut-off is given here; in the data, active means growth inhibition above about 70%; inactive means the rest.

How the values were obtained:
[1] = NCI Yeast Anticancer Drug Screen. Data for the rad50 strain (AID 155);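 further: 0% = growth of vehicle-only cultures of the same strain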; settings: S. cerevisiae rad50 strain growth inhibition; at 50.0 µM; active compounds read high
Procedure, shortened: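 Yeast carrying a defined DNA repair defect were exposed to test compounds, and growth was compared with vehicle-treated controls to give percent inhibition.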

[2] = NCI Yeast Anticancer Drug Screen. Data for the mec2-1 strain (AID 157); settings: S. cerevisiae mec2-1 strain, at 50.0 µM, active compounds read high
Procedure, shortened: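 Vehicle-treated cultures served as reference for growth inhibition of compound-exposed mec2-1 yeast.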

[3] = NCI Yeast Anticancer Drug Screen. Data for the cln2 rad14 strain (AID 165);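 further: 0% = growth equal to vehicle treated cultures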; settings: S. cerevisiae cln2 rad14 strain, at 50.0 µM, active compounds read high
Procedure, shortened: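 Each compound was tested on cln2 rad14 yeast. Inhibition of growth was calculated against vehicle-exposed controls.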

[4] = NCI Yeast Anticancer Drug Screen. Data for the bub3 strain (AID 167); settings: S. cerevisiae bub3 mutant strain, at 50.0 µM, active compounds read high
Procedure, shortened: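 Compounds were applied to a genetically altered yeast strain carrying a cell-cycle control defect. Growth inhibition was scored against vehicle-treated controls.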

[5] = NCI Yeast Anticancer Drug Screen. Data for the mlh1 rad18 strain (AID 175); settings: S. cerevisiae mlh1 rad18 strain growth inhibition; at 50.0 µM; active compounds read high
Procedure, shortened: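 Vehicle-treated cultures served as the reference for growth inhibition in a yeast strain carrying DNA damage repair alterations exposed to each compound.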

[6] = NCI Yeast Anticancer Drug Screen. Data for the sgs1 mgt1 strain (AID 161);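 further: 0% = growth of cultures given vehicle only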; settings: S. cerevisiae sgs1 mgt1 strain, at 50.0 µM, active compounds read high
Procedure, shortened: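 Genetically altered yeast, compound exposure, growth inhibition relative to vehicle.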

Measured: growth inhibition

C/C(=N\N=C(N)N)C(CN(CC(C)C)CC(C)C)C(=O)Nc1ccc(C)cc1C (stereo not given)
inactive: [1] 7.6% | [2] 6.55% | [3] 38.3% | [4] -3.85% | [5] 13.8%

CC(=O)N(C(=O)CC(=O)NN)c1ccc(Cl)cc1
inactive: [1] -19.1% | [2] -21.3% | [3] 26.3% | [4] 6.95% | [5] 26%

CC(=O)Nc1ccc(C2SCc3nc4ccccc4n32)cc1 (stereo not given)
inactive: [1] -21.5% | [2] -11.1% | [3] -34.2% | [4] -24.9% | [5] -48.8%

Cc1cn(C2OC(CO)C(O)C(O)C2O)c(=O)[nH]c1=O (stereo not given)
inactive: [1] -1.4% | [2] 5.65% | [3] -3.2% | [4] 15.2% | [5] 0.9%

COc1cccc(NC(=S)NNC(=S)NNc2ccccc2)c1
inactive: [1] 59.4% | [2] 60.2% | [3] 43% | [4] 65.2% | [5] 63.6%

CCOC(=O)C1CC(=O)C2/C(=C(\O)c3ccccc3)C=C([N+](=O)[O-])C1C2[N+](=O)[O-] (stereo not given)
inactive: [1] 3% | [2] 3.65% | [3] -1.25% | [4] 3.6% | [5] -1.2%

CC(C)=NOC(=O)Nc1cccc2c1OCO2
inactive: [1] -30.3% | [2] -19.4% | [3] -14.8% | [4] -35.5% | [5] 4.25%

CCOC(=O)CC(C)C1(C=O)CCCCC1=O (stereo not given)
inactive: [1] -3.2% | [2] -30.3% | [3] 7.25% | [4] -19.5% | [5] -17.4%

Cc1ccc(S(=O)(=O)NC2C(=O)c3ccccc3C(=O)C2n2cnc3ccccc32)cc1 (stereo not given)
inactive: [1] 14.3% | [2] 1.8% | [3] -16.9% | [4] -14.9% | [5] -28.8%

CCC(CC(N)=O)C(C#N)(C#N)C(N)=O (stereo not given)
inactive: [1] 12.9% | [2] 5.05% | [3] -2.85% | [4] 7.1% | [5] 3.95%

Cc1ccccc1C1OC(=O)c2ccc3ccccc3c21 (stereo not given)
inactive: [1] 10.6% | [2] 1.8% | [3] 7.95% | [4] 1.45% | [5] 6.55%

Cn1cc(C2NC(=O)c3ccccc3N2)c2ccccc21 (stereo not given)
inactive: [1] -25.1% | [2] -15.7% | [3] 12% | [4] -15% | [5] -11.7%

CCNC(=O)C(C(=O)OC)c1ccccc1 (stereo not given)
inactive: [1] 3.7% | [2] -1.5% | [3] -3.45% | [4] 30.8% | [5] 1.2%

BrC1c2ccccc2-c2nc3ccccc3nc21 (stereo not given)
inactive: [1] 11.2% | [2] 4.6% | [3] 56.2% | [4] 17.1% | [5] 29.9%

O=C(NC(Cc1cccnc1)C(=O)O)c1ccccc1 (stereo not given)
inactive: [1] 2.85% | [2] 11.4% | [3] -16.4% | [4] 12.9% | [5] 7.65%

O=C(O)c1cc(-c2ccccc2)nc2c(Cl)cc(Cl)cc12
inactive: [1] -12.9% | [2] -28.8% | [3] 9.8% | [4] -16.4% | [5] -3.6%

O=C1CCCC2=C(N1)C(=O)C=CC2=O
inactive: [1] -2.55% | [2] 20.9% | [3] 39.5% | [4] -0.2% | [5] -20.9%

O=C(c1ccccc1)c1nc2ccc(Cl)cc2cc1C(Br)Br
inactive: [1] 17.9% | [2] -2.75% | [3] 15.1% | [4] 28.8% | [5] 17.9%

OC(CCCCCCCCC(O)CN1CCCCC1)CN1CCCCC1 (stereo not given)
inactive: [1] 3.3% | [2] 25.6% | [3] 11% | [4] 20.6% | [5] 15.1%

CC1C(=O)C(c2ccccc2)(c2ccccc2)CC[N+]1(C)C (stereo not given)
inactive: [1] 1.1% | [2] 5.4% | [3] -13.7% | [4] 4.1% | [5] 10.4%

CCCCCCCC(=O)NCCCC(C)Nc1cc(OC)cc2cccnc12 (stereo not given)
inactive: [1] 39.7% | [2] 47% | [3] 14.9% | [4] 22% | [5] 28.1%

N#C/C(=C\c1cccc(Br)c1)c1nc2ccccc2c(=O)[nH]1
inactive: [1] 5.75% | [2] 4.4% | [3] 1.55% | [4] -14.4% | [5] -35.4%

CCOC(=O)/C=C(\N=P(c1ccccc1)(c1ccccc1)c1ccccc1)C(F)(F)C(F)(F)C(F)(F)C(F)(F)C(F)(F)F
inactive: [1] 19.4% | [2] 4% | [3] 18.4% | [4] 20.2% | [5] 45.2%

O=C1Nc2cc([N+](=O)[O-])c(Br)cc2C1=O
inactive: [1] 22.1% | [2] 27.4% | [3] 14.9% | [4] 5.8% | [5] 12.1%

Cc1ccc(NC(=O)C(=O)CC(=O)c2c(C)n([O-])c3ccccc3[n+]2=O)cc1C
inactive: [1] -6.2% | [2] -1.55% | [3] 9.35% | [4] 0.2% | [5] 11.9%

COc1cccc(C2c3cc4c(cc3OC(N3CCCC3)C2C)OCO4)c1O (stereo not given)
inactive: [1] 13.6% | [2] -18.6% | [3] -19.8% | [4] 12.3% | [5] -11.1%

N#CC(N)c1ccc(OCCCCCCCCCCOc2ccc(C(N)C#N)cc2)cc1 (stereo not given)
inactive: [1] 1.5% | [2] 2.65% | [3] -7.8% | [4] -17.4% | [5] -20.8%

CO[C@@H]1[C@@H](O)c2ccccc2N1C(C)=O
inactive: [1] 13.4% | [2] 1.9% | [3] 8.15% | [4] 3.25% | [5] 20.1%

COC1=C(C#N)C(c2ccccc2)CC(N)=N1 (stereo not given)
inactive: [1] 1.55% | [2] -11.1% | [3] 2.1% | [4] -1% | [5] 20.4%

CC1C=CC(C)c2c(-c3ccccc3)oc(-c3ccccc3)c21 (stereo not given)
inactive: [1] 17% | [2] 8.6% | [3] -2.6% | [4] -0.4% | [5] 9.7%

CC1NC(=O)OC1C(C)(C)C (stereo not given)
inactive: [1] 6.95% | [2] -2.8% | [3] -19.1% | [4] -5.4% | [5] -4.55%

CSc1ncnc2[nH]ncc12
inactive: [1] 4.5% | [2] 20.9% | [3] -20.9% | [4] -0.4% | [5] -62.1%

N[C@H](C(=O)O)[C@H]1ON=C(Cl)[C@@H]1O
inactive: [1] 7.4% | [2] 4.55% | [3] 16.6% | [4] 11.3% | [5] -2.15%

O=[N+]([O-])c1ccc(Nc2ccccc2)c2nonc12
inactive: [1] -22.2% | [2] 4.45% | [3] 26.4% | [4] 13.8% | [5] 29.4%

Cc1ccc(NC(=O)OCCN(C)C)cc1Cl
inactive: [1] -6.75% | [2] -25.8% | [3] 11.1% | [4] 8.2% | [5] -4.6%

CC(=O)OC1COC(n2cnc3c(N)ncnc32)C(OC(C)=O)C1OC(C)=O (stereo not given)
inactive: [1] 5.3% | [2] -5.15% | [3] -26.1% | [4] 1.2% | [5] -4.2%

COc1cc(OC)cc(C(NC(C)=O)NC(C)=O)c1
inactive: [1] 5.45% | [2] 2.55% | [3] -31.2% | [4] 1.5% | [5] 17.1%

Cc1[nH]c(N)nc(=S)c1CCC(C)C
inactive: [1] -16.6% | [2] -9.7% | [3] -100% | [4] -1.55% | [5] 17.2%

C[CH2][Sn]([CH2]C)([O]C(=O)c1cccc(F)c1)[O][Sn]([CH2]C)([CH2]C)[O]C(=O)c1cccc(F)c1
inactive: [1] 31.4% | [2] 3.3% | [3] 16.4% | [4] 13.6% | [5] 0.45%

OCCCNCc1ccccc1
inactive: [1] -36.8% | [6] -20.1% | [3] -32.4% | [4] -32.9% | [5] -21.1%

c1cc[n+](Cc2ccc3ccccc3n2)cc1
inactive: [1] -0.95% | [6] -5.85% | [3] -27.4% | [4] -2.2% | [5] 28.9%

CC(=O)n1c2ccccc2c2nc3ccccc3nc21
inactive: [1] 0.3% | [6] 11.9% | [3] -30.9% | [4] -19.6% | [5] -14.1%

O=C(O)c1ccc(C(=O)O)c(C(=O)Nc2ccc3c(c2)C(=O)c2ccccc2-3)c1
inactive: [1] 41.9% | [6] -2.15% | [3] -2.85% | [4] 9.7% | [5] 48.9%

COc1ccc(/C=N/Nc2nc3ccccc3c(=O)n2-c2ccccc2)c(OCc2ccccc2)c1
inactive: [1] 4.7% | [6] 5.5% | [3] -0.1% | [4] 9% | [5] 9.85%

CCC(C)(O)C(C)(O)CC (stereo not given)
inactive: [1] -6.55% | [6] 15.4% | [3] 17.6% | [4] -13.8% | [5] -8.8%
